# Assay results from PubChem BioAssay (EPA / NIEHS).
# Activity calls are given as the source filed them. Rule for the calls: active = hit-call score of the fitted dose curve at least 0.9, where 1 is the maximum; inactive = score below 0.9.
# What was measured:
# [1] = CEETOX_H295R_PROG: CeeTox H295R High-throughput Steroidogenesis Assay for Progesterone (PROG) (AID 2283442); conditions: actives raise or lower the signal;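 for AC50: human H295R adrenal cells primed with 10 µM forskolin before dosing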
# Method in brief: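 Measured analyte is progesterone secreted by H295R cells at 48 h of chemical treatment, following 10 uM forskolin priming. Quantitation used HPLC-MS/MS against a 7-point standard curve; cytotoxicity was checked by MTT absorbance.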
# [2] = read-out: Tumor necrosis factor receptor superfamily member 6 (Homo sapiens) (UniProt P25445); assay: LTEA_HepaRG_FAS: Life Technologies and Expression Analysis (LTEA) Assay for Fas cell surface death receptor (FAS) using HepaRG (AID 2283447); conditions: mRNA level, 48 h; actives raise or lower the signal
# Method in brief: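 Differentiated human HepaRG cells, pre-cultured 48 h, were exposed in duplicate for 48 h to 8-point half-log concentrations (top 100 uM, 0.5% DMSO) in serum-free induction medium; FAS mRNA measured by qRT-PCR, normalized to ACTB/GAPDH/POLR2A, bidirectional fit versus DMSO.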
# [3] = read-out: Fatty acid synthase (Homo sapiens) (UniProt P49327); assay: LTEA_HepaRG_FASN: Life Technologies and Expression Analysis (LTEA) Assay for Fatty Acid Synthase (FASN) using HepaRG (AID 2283448); conditions: mRNA level, 48 h; actives raise or lower the signal
# Method in brief: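 Cells were plated, cultured 48 h, switched to serum-free induction medium, then dosed in duplicate (max 100 uM, half-log dilutions, 0.5% DMSO) for 48 h. RNA was then isolated and FASN quantified by qRT-PCR.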
# [4] = read-out: Cyclin D2 (CCND2), CCND2 (gene 894); assay: LTEA_HepaRG_CCND2: Life Technologies and Expression Analysis (LTEA) Assay for Cyclin D2 (CCND2) using HepaRG (AID 2283449); conditions: mRNA level, 48 h; actives raise or lower the signal;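 note: CCND2 transcript measured by TaqMan qRT-PCR and normalised to three housekeeping genes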
# Method in brief: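 In this HepaRG study, an eight-point concentration series (max 100 uM, 0.5% DMSO) is applied for 48 h. CCND2 mRNA change is derived by qRT-PCR normalised to ACTB, GAPDH and POLR2A.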
# [5] = read-out: Cyclin Dependent Kinase Inhibitor 1A (CDKN1A), CDKN1A (gene 1026); assay: LTEA_HepaRG_CDKN1A: Life Technologies and Expression Analysis (LTEA) Assay for Cyclin Dependent Kinase Inhibitor 1A (CDKN1A) using HepaRG (AID 2283450); conditions: mRNA level, 48 h; actives raise or lower the signal
# Method in brief: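 Gain or loss of CDKN1A transcript is scored by bidirectional fitting against 0.5% DMSO vehicle. Human HepaRG cultures receive chemicals for 48 h across an 8-point series peaking at 100 uM; expression comes from qRT-PCR.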
# [6] = read-out: Cyclin D1 (CCND1), CCND1 (gene 595); assay: LTEA_HepaRG_CCND1: Life Technologies and Expression Analysis (LTEA) Assay for Cyclin D1 (CCND1) using HepaRG (AID 2283451); conditions: mRNA level, 48 h; actives raise or lower the signal
# Method in brief: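 Expression change is measured by qRT-PCR in HepaRG cells after 48 h treatment across eight concentrations topping at 100 uM, with duplicate wells and DMSO (0.5%) serving as baseline for bidirectional fitting.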
# [7] = read-out: catalase (CAT), CAT (gene 847); assay: LTEA_HepaRG_CAT: Life Technologies and Expression Analysis (LTEA) Assay for catalase (CAT) using HepaRG (AID 2283452); conditions: mRNA level, 48 h; actives raise or lower the signal;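 for AC50: TaqMan qRT-PCR signal normalized to ACTB GAPDH and POLR2A housekeeping genes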
# Method in brief: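 Differentiated HepaRG cells in serum-free induction medium were dosed 48 h in duplicate, eight half-log concentrations from 100 uM in 0.5% DMSO. Transcript measured by TaqMan qRT-PCR, normalised to ACTB/GAPDH/POLR2A, fitted bidirectionally against DMSO.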
# [8] = read-out: flavin-containing dimethylaniline monooxygenases 3 (FMO3), FMO3 (gene 2328); assay: LTEA_HepaRG_FMO3: Life Technologies and Expression Analysis (LTEA) Assay for flavin-containing dimethylaniline monooxygenases 3 (FMO3) using HepaRG (AID 2283453); conditions: mRNA level, 48 h; actives raise or lower the signal;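 for AC50: FMO3 transcript by TaqMan qRT-PCR normalized to ACTB GAPDH and POLR2A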
# Method in brief: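 FMO3 transcript quantified by TaqMan qRT-PCR against three housekeeping genes after 48 h chemical exposure of HepaRG cells. Eight-point half-log series, top 100 uM, 0.5% DMSO vehicle; phenobarbital 1mM induction control; up- or down-regulation fitted.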
# [9] = read-out: CFLAR gene, CFLAR (gene 8837); assay: LTEA_HepaRG_CFLAR: Life Technologies and Expression Analysis (LTEA) Assay for CFLAR gene using HepaRG (AID 2283455); conditions: mRNA level, 48 h; actives raise or lower the signal
# Method in brief: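 Gain- or loss-of-signal changes in CFLAR transcript were fitted bidirectionally relative to 0.5% DMSO. Cells (HepaRG, duplicate wells) were dosed for 48 h across eight half-log concentrations topping at 100 uM; quantitation by TaqMan qRT-PCR.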
# [10] = read-out: Forkhead box O1 (FOXO1), FOXO1 (gene 2308); assay: LTEA_HepaRG_FOXO1: Life Technologies and Expression Analysis (LTEA) Assay for Forkhead box O1 (FOXO1) using HepaRG (AID 2283456); conditions: mRNA level, 48 h; actives raise or lower the signal
# Method in brief: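 Using one lot of HepaRG hepatic cells kept in 0.5% DMSO, the team applied test chemicals in duplicate, half-log dilutions from 100 uM, for 48 h. Expression, normalised to ACTB/GAPDH/POLR2A, was compared with vehicle in either direction.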
# [11] = read-out: growth arrest and DNA damage 45 (GADD45A), GADD45A (gene 1647); assay: LTEA_HepaRG_GADD45A: Life Technologies and Expression Analysis (LTEA) Assay for growth arrest and DNA damage 45 (GADD45A) using HepaRG (AID 2283458); conditions: mRNA level, 48 h; actives raise or lower the signal
# Method in brief: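 Transcript induction or loss, quantified by TaqMan qRT-PCR against three housekeeping genes, is the read-out. HepaRG cells received chemicals for 48 h across eight half-log concentrations from 100 uM in 0.5% DMSO; gain and loss fitted relative to DMSO.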
# [12] = read-out: Forkhead box O3 (FOXO3), FOXO3 (gene 2309); assay: LTEA_HepaRG_FOXO3: Life Technologies and Expression Analysis (LTEA) Assay for Forkhead box O3 (FOXO3) using HepaRG (AID 2283459); conditions: mRNA level, 48 h; actives raise or lower the signal
# Method in brief: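 Gene-expression endpoint: FOXO3 transcript level by qRT-PCR in HepaRG cultures treated 48 h with chemicals up to 100 uM (half-log, 0.5% DMSO vehicle).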
# [13] = read-out: ABC Transporter (ABCB1), ABCB1 (gene 5243); assay: LTEA_HepaRG_ABCB1: Life Technologies and Expression Analysis (LTEA) Assay for ABC Transporter (ABCB1) using HepaRG (AID 2283460); conditions: mRNA level, 48 h; actives raise or lower the signal
# Method in brief: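 Human liver HepaRG line treated 48 h with up to 100 uM compound (eight half-log points, 0.5% DMSO); ABCB1 mRNA change fitted bidirectionally against DMSO controls.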
# [14] = read-out: growth arrest and DNA damage 45 (GADD45B), GADD45B (gene 4616); assay: LTEA_HepaRG_GADD45B: Life Technologies and Expression Analysis (LTEA) Assay for growth arrest and DNA damage 45 (GADD45B) using HepaRG (AID 2283461); conditions: mRNA level, 48 h; actives raise or lower the signal
# Method in brief: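 Human HepaRG monolayers receive chemicals for 48 h at eight half-log concentrations, highest 100 uM, in 0.5% DMSO. Expression is measured by TaqMan qRT-PCR and normalized to ACTB, GAPDH and POLR2A.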
# [15] = read-out: ABC Transporter (ABCC3), ABCC3 (gene 8714); assay: LTEA_HepaRG_ABCC3: Life Technologies and Expression Analysis (LTEA) Assay for ABC Transporter (ABCC3) using HepaRG (AID 2283462); conditions: mRNA level, 48 h; actives raise or lower the signal
# Method in brief: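 Transcriptional change of ABCC3 in HepaRG after 48 h treatment, determined by qRT-PCR normalized to endogenous controls. Concentrations spanned eight half-log steps to 100 uM in 0.5% DMSO.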
# [16] = read-out: ABC Transporter (ABCC2), ABCC2 (gene 1244); assay: LTEA_HepaRG_ABCC2: Life Technologies and Expression Analysis (LTEA) Assay for ABC Transporter (ABCC2) using HepaRG (AID 2283464); conditions: mRNA level, 48 h; actives raise or lower the signal
# Method in brief: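 After plating and 48 h culture, HepaRG medium is replaced with serum-free induction medium and chemicals are added (8 concentrations, max 100 uM, 0.5% DMSO) for 48 h. Total RNA then undergoes qRT-PCR for ABCC2 with housekeeping normalization.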
# [17] = read-out: Cytochrome P450 (CYP1A1), CYP1A1 (gene 1543); assay: LTEA_HepaRG_CYP1A1: Life Technologies and Expression Analysis (LTEA) Assay for Cytochrome P450 (CYP1A1) using HepaRG (AID 2283454); conditions: mRNA level, 48 h; actives raise or lower the signal
# Method in brief: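 Using HepaRG cultures with 0.5% DMSO as vehicle, eight-concentration exposures (max 100 uM) lasted 48 h. Transcript levels were measured by TaqMan qRT-PCR and normalized to ACTB, GAPDH and POLR2A.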
# [18] = CEETOX_H295R_TESTO: CeeTox H295R High-throughput Steroidogenesis Assay for Testosterone (TESTO) (AID 2283457); conditions: actives raise or lower the signal
# Method in brief: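 Steroidogenesis in H295R cells following OECD 456 with minor changes; 48 h exposure. Medium testosterone by HPLC-MS/MS, DMSO as baseline, with MTT viability run in parallel.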
# [19] = read-out: ABC Transporter (ABCB11), ABCB11 (gene 8647); assay: LTEA_HepaRG_ABCB11: Life Technologies and Expression Analysis (LTEA) Assay for ABC Transporter (ABCB11) using HepaRG (AID 2283463); conditions: mRNA level, 48 h; actives raise or lower the signal
# Method in brief: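 Using HepaRG cultures held in 0.5% DMSO, chemicals were tested at half-log dilutions from 100 uM for 48 h. Induction or suppression of ABCB11 mRNA, normalized to ACTB, GAPDH and POLR2A, was fitted bidirectionally against vehicle.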
# [20] = read-out: Broad substrate specificity ATP-binding cassette transporter ABCG2 (Homo sapiens) (UniProt Q9UNQ0); assay: LTEA_HepaRG_ABCG2: Life Technologies and Expression Analysis (LTEA) Assay for ABC Transporter (ABCG2) using HepaRG (AID 2283465); conditions: mRNA level, 48 h; actives raise or lower the signal
# Method in brief: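 Gene expression of ABCG2 in HepaRG liver cells is quantified by qRT-PCR following 48 h exposure across an eight-point series topping at 100 uM. Values come from bidirectional fitting relative to DMSO vehicle.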
# Fatty acid synthase (Homo sapiens), sequence (P49327 whole entry, looked up): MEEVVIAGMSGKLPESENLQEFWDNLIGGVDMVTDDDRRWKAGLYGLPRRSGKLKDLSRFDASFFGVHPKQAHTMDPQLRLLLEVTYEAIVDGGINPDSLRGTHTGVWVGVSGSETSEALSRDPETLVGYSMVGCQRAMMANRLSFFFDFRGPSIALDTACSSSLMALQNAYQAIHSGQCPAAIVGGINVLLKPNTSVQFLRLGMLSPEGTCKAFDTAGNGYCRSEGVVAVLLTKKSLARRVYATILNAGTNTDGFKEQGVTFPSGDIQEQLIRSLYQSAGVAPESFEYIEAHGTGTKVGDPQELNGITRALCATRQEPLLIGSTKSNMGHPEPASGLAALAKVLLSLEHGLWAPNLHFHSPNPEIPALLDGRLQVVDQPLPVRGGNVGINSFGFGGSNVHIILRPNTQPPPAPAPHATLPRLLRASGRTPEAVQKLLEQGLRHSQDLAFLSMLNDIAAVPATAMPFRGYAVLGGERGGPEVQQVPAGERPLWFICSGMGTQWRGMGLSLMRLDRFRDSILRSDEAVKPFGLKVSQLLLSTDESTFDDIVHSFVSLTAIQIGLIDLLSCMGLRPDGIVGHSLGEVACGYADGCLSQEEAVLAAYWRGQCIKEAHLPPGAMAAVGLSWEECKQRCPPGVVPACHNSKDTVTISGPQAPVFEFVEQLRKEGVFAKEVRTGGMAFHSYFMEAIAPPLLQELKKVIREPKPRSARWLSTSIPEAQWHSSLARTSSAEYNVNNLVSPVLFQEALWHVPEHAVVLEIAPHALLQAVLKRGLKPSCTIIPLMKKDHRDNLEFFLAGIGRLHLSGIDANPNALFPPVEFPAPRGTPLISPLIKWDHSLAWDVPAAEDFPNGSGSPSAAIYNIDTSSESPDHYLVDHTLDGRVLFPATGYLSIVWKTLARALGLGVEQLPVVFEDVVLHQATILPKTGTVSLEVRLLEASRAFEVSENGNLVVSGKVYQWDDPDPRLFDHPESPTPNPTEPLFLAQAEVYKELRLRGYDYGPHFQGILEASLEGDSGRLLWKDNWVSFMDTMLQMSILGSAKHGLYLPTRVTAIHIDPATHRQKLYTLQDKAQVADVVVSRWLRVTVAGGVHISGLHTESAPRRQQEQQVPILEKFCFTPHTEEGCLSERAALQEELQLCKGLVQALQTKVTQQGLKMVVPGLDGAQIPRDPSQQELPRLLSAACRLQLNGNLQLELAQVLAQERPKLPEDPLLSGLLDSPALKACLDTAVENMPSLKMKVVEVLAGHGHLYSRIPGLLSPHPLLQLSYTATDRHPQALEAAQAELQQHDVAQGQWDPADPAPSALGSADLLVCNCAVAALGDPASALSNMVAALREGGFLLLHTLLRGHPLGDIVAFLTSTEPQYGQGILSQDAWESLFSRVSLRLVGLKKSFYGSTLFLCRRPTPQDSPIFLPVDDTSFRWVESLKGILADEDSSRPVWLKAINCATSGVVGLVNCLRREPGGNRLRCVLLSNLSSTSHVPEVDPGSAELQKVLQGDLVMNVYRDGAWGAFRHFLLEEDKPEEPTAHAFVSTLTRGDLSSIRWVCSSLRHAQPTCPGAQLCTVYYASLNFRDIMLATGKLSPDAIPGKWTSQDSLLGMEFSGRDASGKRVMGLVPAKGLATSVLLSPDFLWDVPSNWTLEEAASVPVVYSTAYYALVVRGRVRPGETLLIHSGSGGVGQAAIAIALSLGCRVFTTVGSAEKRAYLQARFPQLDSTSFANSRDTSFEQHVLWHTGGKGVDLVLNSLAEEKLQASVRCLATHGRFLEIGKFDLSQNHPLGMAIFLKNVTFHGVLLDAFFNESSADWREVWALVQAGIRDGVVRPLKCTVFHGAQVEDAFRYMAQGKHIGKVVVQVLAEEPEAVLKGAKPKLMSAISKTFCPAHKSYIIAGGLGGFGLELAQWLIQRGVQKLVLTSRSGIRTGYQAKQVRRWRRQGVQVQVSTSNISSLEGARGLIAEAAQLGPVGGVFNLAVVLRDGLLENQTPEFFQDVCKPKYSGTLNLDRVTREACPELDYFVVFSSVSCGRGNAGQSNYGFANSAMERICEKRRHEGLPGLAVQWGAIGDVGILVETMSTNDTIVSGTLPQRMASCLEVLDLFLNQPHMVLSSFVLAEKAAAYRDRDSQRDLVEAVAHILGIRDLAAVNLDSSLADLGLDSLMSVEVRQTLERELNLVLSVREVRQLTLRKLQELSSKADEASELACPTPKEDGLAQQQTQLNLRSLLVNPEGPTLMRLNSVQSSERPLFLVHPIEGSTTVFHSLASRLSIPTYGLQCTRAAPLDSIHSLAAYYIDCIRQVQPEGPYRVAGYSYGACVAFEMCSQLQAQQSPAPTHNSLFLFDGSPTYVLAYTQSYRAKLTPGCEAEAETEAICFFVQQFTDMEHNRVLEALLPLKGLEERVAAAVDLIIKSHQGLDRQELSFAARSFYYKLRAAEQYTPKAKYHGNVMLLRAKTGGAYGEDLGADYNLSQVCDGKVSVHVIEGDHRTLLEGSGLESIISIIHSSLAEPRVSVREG
# Broad substrate specificity ATP-binding cassette transporter ABCG2 (Homo sapiens), sequence (Q9UNQ0 whole entry, looked up): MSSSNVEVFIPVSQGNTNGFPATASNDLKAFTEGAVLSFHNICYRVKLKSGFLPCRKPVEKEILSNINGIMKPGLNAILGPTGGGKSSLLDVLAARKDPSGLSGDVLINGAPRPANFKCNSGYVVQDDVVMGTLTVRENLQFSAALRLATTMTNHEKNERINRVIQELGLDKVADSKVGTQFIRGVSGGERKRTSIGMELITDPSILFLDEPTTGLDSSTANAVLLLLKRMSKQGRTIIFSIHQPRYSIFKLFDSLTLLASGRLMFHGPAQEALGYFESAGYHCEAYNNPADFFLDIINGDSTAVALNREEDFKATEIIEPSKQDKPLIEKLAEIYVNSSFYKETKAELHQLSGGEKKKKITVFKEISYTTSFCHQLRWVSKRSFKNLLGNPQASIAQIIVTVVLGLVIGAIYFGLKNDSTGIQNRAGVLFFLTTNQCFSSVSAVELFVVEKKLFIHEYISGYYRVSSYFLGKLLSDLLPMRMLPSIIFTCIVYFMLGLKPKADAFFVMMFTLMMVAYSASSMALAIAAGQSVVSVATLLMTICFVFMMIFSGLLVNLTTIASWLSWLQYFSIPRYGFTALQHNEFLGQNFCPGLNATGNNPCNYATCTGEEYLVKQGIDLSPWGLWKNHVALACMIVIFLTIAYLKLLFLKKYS
compound,measurement,setting,value
CC(=O)[C@@]1(O)CC[C@H]2[C@@H]3CCC4=CC(=O)CC[C@]4(C)[C@H]3CC[C@@]21C,AC50,[1],42.6 µM (active)
same,outcome,[2],inactive
same,AC50,[3],50 µM (active)
same,outcome,[4],inactive
same,outcome,[5],inactive
same,outcome,[6],inactive
same,outcome,[7],inactive
same,outcome,[8],inactive
same,outcome,[9],inactive
same,outcome,[10],inactive
same,outcome,[11],inactive
same,outcome,[12],inactive
same,outcome,[13],inactive
same,outcome,[14],inactive
same,outcome,[15],inactive
same,outcome,[16],inactive
O=C(Oc1ccccc1)c1cccc(C(=O)Oc2ccccc2)c1,outcome,[1],inactive
same,outcome,[2],inactive
same,outcome,[3],inactive
same,outcome,[4],inactive
same,outcome,[5],inactive
same,outcome,[6],inactive
same,outcome,[7],inactive
same,outcome,[8],inactive
same,AC50,[17],67.7 µM (active)
same,outcome,[9],inactive
same,outcome,[10],inactive
same,outcome,[18],inactive
same,outcome,[11],inactive
same,outcome,[12],inactive
same,outcome,[13],inactive
same,outcome,[14],inactive
same,outcome,[15],inactive
same,outcome,[16],inactive
CC(C)(O)c1ccc(CNC(=O)c2cccnc2Oc2ccc(F)cc2)cc1,outcome,[1],inactive
same,outcome,[2],inactive
same,outcome,[3],inactive
same,outcome,[4],inactive
same,outcome,[5],inactive
same,outcome,[6],inactive
same,outcome,[7],inactive
same,outcome,[8],inactive
same,AC50,[17],67.4 µM (active)
same,outcome,[9],inactive
same,outcome,[10],inactive
same,outcome,[11],inactive
same,outcome,[12],inactive
same,outcome,[13],inactive
same,outcome,[14],inactive
same,outcome,[15],inactive
same,outcome,[19],inactive
same,AC50,[16],29.5 µM (active)
CC(C)(C)c1ccccc1,outcome,[2],inactive
same,outcome,[3],inactive
same,outcome,[4],inactive
same,outcome,[5],inactive
same,outcome,[6],inactive
same,outcome,[7],inactive
same,outcome,[8],inactive
same,AC50,[17],50 µM (active)
same,outcome,[9],inactive
same,outcome,[10],inactive
same,outcome,[11],inactive
same,outcome,[12],inactive
same,outcome,[13],inactive
same,outcome,[14],inactive
same,outcome,[15],inactive
same,outcome,[19],inactive
same,outcome,[16],inactive
O=C1OC(c2ccc(O)cc2)(c2ccc(O)cc2)c2ccccc21,AC50,[1],2.39 µM (active)
same,outcome,[2],inactive
same,AC50,[3],89.6 µM (active)
same,outcome,[4],inactive
same,outcome,[5],inactive
same,AC50,[7],69.2 µM (active)
same,AC50,[8],93.8 µM (active)
same,AC50,[17],50 µM (active)
same,AC50,[9],76.4 µM (active)
same,AC50,[10],50 µM (active)
same,outcome,[18],inactive
same,outcome,[11],inactive
same,AC50,[12],50 µM (active)
same,outcome,[13],inactive
same,outcome,[14],inactive
same,outcome,[15],inactive
same,AC50,[19],69.8 µM (active)
same,outcome,[16],inactive
same,AC50,[20],79.2 µM (active)
CCCCC(CC)CO (centres undefined),outcome,[2],inactive
same,outcome,[3],inactive
same,AC50,[4],59.8 µM (active)
same,outcome,[5],inactive
same,outcome,[6],inactive
same,outcome,[7],inactive
same,outcome,[8],inactive
same,AC50,[17],39.1 µM (active)
same,outcome,[9],inactive
same,outcome,[11],inactive
same,outcome,[12],inactive
same,outcome,[13],inactive
same,outcome,[14],inactive
same,outcome,[15],inactive
same,outcome,[19],inactive
same,outcome,[16],inactive
